Assay [1] has as its target Ribosomal protein S6 kinase alpha-6 (Homo sapiens) (UniProt Q9UK32). Particulars: at 1 µM.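 Further: each value is a mean inhibition of RSK4 from a GSK PKIS panel screen.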
Assay [2] has as its target T1, Serine/threonine-protein kinase Sgk1 (Homo sapiens) (UniProt O00141).
T1 sequence (whole entry): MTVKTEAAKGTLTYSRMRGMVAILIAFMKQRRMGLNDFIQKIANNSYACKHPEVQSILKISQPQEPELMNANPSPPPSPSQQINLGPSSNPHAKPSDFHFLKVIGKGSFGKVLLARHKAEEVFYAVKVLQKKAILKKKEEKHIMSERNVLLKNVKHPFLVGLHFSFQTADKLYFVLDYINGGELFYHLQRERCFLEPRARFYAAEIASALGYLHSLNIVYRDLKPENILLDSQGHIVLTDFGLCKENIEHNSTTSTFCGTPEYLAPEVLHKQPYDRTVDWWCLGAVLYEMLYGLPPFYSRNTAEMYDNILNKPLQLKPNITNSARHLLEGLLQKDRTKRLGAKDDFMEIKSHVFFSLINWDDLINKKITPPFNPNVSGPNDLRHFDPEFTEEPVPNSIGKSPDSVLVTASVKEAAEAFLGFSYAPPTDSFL
Particulars: at 0.1 µM.

Assay [3] has as its target T1, Serine/threonine-protein kinase Sgk1 (Homo sapiens). Particulars: at 1 µM.
The target of assay [4] is T2, Serine/threonine-protein kinase Sgk2 (Homo sapiens) (UniProt Q9HBY8).
T2 sequence (whole entry): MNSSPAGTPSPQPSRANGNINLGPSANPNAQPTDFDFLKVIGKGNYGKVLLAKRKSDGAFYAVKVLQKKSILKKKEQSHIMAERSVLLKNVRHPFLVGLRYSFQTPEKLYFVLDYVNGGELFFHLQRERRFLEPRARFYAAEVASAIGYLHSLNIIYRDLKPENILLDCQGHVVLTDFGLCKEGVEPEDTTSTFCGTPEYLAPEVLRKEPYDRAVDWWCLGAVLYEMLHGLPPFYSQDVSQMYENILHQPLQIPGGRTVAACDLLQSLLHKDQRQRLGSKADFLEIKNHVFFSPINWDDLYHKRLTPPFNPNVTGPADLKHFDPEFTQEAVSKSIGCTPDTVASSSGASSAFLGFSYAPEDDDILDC
Particulars: at 0.1 µM.

The target of assay [5] is T2, Serine/threonine-protein kinase Sgk2 (Homo sapiens). To be noted: at 1 µM.
Assay [6] concerns the target T3, Serine/threonine-protein kinase Sgk3 (Homo sapiens) (UniProt Q96BR1).
T3 sequence (whole entry): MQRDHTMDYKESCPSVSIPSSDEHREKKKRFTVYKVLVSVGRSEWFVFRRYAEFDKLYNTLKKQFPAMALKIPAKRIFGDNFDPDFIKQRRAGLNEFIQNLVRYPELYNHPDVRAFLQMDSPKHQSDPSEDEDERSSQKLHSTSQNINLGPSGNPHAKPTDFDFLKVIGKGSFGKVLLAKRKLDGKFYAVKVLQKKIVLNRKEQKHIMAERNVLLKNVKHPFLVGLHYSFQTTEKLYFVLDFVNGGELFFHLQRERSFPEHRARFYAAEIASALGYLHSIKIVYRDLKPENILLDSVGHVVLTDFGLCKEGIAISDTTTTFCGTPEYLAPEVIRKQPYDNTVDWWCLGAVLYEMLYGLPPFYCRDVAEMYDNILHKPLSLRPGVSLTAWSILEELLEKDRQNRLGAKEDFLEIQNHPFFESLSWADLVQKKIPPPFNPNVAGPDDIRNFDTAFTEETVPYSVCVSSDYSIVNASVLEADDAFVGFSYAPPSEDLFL
Particulars: at 0.1 µM.

Assay [7] has as its target T3, Serine/threonine-protein kinase Sgk3 (Homo sapiens). To be noted: at 1 µM.
In assay [8] the target is 5'-AMP-activated protein kinase catalytic subunit alpha-1 (Homo sapiens) (UniProt Q13131). To be noted: at 0.1 µM.
5'-AMP-activated protein kinase catalytic subunit alpha-1 (Homo sapiens), sequence (Q13131 whole entry, looked up): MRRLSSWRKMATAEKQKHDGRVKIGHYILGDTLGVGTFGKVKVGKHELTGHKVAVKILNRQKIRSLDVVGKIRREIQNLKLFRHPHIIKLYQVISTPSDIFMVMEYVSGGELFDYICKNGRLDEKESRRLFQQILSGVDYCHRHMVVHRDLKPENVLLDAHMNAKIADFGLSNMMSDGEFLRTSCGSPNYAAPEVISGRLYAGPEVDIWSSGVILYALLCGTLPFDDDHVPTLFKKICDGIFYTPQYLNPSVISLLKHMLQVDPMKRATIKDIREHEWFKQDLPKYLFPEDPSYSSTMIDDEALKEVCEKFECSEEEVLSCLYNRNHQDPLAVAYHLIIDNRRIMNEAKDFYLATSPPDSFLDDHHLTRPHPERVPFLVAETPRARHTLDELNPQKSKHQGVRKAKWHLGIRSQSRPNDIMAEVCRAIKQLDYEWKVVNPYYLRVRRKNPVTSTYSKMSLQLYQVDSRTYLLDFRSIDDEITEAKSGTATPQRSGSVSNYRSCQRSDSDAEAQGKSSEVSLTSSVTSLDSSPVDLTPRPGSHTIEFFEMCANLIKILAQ
The target is the same in assay [9]. Particulars: at 1 µM.
For assay [10], the target named is 5'-AMP-activated protein kinase catalytic subunit alpha-2 (Homo sapiens) (UniProt P54646). Particulars: at 0.1 µM.
5'-AMP-activated protein kinase catalytic subunit alpha-2 (Homo sapiens), sequence (P54646 whole entry, looked up): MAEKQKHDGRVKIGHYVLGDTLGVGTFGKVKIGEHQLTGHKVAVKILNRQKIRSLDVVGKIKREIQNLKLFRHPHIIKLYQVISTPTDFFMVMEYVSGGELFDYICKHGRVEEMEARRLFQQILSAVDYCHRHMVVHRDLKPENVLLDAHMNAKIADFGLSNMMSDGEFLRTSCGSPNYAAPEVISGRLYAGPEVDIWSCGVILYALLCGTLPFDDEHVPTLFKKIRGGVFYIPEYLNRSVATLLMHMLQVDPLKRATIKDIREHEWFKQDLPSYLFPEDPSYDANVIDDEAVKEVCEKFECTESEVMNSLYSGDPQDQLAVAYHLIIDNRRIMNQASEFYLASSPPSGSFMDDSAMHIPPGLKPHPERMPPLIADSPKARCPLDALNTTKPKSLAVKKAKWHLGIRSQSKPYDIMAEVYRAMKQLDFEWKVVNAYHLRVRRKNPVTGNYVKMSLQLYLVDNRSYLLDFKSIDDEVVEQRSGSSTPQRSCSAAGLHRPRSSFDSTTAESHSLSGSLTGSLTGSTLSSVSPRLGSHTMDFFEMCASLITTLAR
For assay [11] the target is unchanged. To be noted: at 1 µM.
Assay [12] addresses T4, NUAK family SNF1-like kinase 1 (Homo sapiens) (UniProt O60285).
T4 sequence (whole entry): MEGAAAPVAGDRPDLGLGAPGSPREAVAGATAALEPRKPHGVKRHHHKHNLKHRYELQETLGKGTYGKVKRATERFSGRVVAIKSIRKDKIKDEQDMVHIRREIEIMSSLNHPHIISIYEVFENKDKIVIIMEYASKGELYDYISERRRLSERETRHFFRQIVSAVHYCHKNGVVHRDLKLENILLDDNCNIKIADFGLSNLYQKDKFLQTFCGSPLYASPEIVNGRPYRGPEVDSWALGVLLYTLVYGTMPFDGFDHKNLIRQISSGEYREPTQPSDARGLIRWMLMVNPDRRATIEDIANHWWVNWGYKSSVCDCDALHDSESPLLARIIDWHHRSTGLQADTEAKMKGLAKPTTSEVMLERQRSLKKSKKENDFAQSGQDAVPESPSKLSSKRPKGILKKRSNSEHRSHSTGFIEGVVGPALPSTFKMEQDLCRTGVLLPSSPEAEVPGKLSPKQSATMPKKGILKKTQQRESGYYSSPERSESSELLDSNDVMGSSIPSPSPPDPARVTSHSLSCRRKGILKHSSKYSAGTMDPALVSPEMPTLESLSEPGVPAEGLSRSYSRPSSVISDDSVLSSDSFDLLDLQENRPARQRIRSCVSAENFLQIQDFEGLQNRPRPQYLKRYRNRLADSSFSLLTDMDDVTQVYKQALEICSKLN
Particulars: at 0.1 µM.

The target of assay [13] is T4, NUAK family SNF1-like kinase 1 (Homo sapiens). Particulars: at 1 µM.
The target in assay [14] is T5, Serine/threonine-protein kinase BRSK1 (Homo sapiens) (UniProt Q8TDC3).
T5 sequence (whole entry): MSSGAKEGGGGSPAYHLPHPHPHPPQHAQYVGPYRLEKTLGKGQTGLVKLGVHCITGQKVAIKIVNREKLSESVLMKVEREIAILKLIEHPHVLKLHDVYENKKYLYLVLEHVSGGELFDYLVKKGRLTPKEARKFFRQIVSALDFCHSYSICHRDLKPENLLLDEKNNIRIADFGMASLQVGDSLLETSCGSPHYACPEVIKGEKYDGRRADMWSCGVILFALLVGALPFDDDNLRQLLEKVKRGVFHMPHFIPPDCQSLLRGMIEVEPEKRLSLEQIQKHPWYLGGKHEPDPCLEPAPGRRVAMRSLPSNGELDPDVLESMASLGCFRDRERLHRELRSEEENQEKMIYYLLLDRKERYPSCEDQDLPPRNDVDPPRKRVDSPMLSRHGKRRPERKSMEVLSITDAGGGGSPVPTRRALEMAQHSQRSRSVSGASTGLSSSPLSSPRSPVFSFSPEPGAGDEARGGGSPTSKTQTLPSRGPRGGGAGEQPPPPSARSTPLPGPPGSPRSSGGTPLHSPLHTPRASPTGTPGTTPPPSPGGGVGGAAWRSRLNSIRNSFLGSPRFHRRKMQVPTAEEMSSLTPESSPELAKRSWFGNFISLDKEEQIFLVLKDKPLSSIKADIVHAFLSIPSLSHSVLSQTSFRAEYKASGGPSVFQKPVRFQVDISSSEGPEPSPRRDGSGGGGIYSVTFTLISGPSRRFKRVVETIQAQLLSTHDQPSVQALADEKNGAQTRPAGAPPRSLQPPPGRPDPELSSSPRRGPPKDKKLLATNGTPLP
To be noted: at 0.1 µM.

Assay [15] has as its target T5, Serine/threonine-protein kinase BRSK1 (Homo sapiens). Particulars: at 1 µM.
Assay [16] concerns the target T6, Serine/threonine-protein kinase BRSK2 (Homo sapiens) (UniProt Q8IWQ3).
T6 sequence (whole entry): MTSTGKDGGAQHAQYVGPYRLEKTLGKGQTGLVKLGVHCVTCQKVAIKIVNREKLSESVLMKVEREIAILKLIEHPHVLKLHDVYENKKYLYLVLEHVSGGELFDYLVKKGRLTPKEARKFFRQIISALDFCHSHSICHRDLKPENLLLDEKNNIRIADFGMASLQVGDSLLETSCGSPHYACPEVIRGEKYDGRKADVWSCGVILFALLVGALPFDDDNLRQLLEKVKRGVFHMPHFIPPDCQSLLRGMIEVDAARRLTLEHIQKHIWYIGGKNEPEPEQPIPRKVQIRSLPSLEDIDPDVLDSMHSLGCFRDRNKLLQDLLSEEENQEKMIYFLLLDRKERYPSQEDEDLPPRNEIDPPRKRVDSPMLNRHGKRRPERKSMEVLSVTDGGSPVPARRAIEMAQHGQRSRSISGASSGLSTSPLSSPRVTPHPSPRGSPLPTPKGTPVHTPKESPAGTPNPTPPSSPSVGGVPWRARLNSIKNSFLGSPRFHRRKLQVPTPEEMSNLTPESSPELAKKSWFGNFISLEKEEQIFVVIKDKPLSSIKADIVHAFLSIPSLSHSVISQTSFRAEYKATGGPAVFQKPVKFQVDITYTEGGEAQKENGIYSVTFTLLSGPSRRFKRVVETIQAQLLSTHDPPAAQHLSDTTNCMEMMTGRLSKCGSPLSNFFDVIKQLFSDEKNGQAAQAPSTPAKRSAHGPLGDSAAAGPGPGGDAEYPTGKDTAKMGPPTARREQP
Particulars: at 0.1 µM.

Assay [17] concerns the target T6, Serine/threonine-protein kinase BRSK2 (Homo sapiens). Particulars: at 1 µM.
For assay [18], the target named is Calcium/calmodulin-dependent protein kinase type 1D (Homo sapiens) (UniProt Q8IU85). Particulars: at 0.1 µM.
Calcium/calmodulin-dependent protein kinase type 1D (Homo sapiens), sequence (Q8IU85 whole entry, looked up): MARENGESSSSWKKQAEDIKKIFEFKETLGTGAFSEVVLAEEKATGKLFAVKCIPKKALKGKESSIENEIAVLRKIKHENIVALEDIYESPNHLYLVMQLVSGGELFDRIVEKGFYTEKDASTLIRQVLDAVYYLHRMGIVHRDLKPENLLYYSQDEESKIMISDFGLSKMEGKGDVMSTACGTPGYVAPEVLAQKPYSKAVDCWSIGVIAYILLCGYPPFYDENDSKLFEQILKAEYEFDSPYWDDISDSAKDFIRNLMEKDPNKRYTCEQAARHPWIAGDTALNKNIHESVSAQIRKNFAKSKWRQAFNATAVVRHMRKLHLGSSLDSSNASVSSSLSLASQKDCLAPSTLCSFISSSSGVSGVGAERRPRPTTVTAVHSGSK
For assay [19] the target is unchanged. To be noted: at 1 µM.
The target in assay [20] is Calcium/calmodulin-dependent protein kinase type II subunit alpha (Homo sapiens) (UniProt Q9UQM7). Particulars: at 0.1 µM.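 Further: reported values are averages (mean inhibition of CAMK2A).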
Calcium/calmodulin-dependent protein kinase type II subunit alpha (Homo sapiens), sequence (Q9UQM7 whole entry): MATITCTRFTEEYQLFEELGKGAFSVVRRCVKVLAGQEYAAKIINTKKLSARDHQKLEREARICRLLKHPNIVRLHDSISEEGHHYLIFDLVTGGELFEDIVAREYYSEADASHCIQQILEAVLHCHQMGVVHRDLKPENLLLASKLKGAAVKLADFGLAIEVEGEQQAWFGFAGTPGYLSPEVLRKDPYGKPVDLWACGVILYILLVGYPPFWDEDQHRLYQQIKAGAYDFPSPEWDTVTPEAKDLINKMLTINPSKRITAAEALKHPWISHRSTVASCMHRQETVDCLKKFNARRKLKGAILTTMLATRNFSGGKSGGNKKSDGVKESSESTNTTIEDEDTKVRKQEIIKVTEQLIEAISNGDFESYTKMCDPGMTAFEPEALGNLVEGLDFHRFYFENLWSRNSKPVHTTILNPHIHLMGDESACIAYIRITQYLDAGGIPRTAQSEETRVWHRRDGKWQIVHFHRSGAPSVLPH

Ribosomal protein S6 kinase alpha-6 (Homo sapiens), sequence (Q9UK32 whole entry): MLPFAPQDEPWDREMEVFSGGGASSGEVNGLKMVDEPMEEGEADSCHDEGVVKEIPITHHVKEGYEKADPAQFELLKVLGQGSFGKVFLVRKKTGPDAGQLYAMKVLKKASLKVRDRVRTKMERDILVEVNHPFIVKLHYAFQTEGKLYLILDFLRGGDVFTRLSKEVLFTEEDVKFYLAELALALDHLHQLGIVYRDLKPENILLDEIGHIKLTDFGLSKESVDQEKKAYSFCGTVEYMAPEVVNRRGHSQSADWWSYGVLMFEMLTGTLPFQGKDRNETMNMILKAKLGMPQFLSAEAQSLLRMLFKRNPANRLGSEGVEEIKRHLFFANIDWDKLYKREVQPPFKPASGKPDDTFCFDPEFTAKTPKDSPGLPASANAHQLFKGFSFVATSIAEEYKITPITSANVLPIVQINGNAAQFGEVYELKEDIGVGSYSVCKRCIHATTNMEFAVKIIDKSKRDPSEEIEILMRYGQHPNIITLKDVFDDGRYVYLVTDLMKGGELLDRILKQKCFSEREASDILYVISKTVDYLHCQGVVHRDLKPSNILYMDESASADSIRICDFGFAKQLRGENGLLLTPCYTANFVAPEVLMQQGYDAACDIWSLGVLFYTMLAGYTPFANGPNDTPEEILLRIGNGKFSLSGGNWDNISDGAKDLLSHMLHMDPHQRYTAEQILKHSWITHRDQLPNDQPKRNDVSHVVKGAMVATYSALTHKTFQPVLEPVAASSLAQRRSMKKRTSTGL

Broadly, the inhibition is the relative decrease from the control value, in per cent. In the case of `Cc1ccc(C(=O)NC2CC2)cc1-c1ccc2[nH]ncc2c1`, the inhibition in assay [1] was -0.57%; in assay [2], -2.34%; in assay [3], -1.16%; in assay [4], -5.03%; in assay [5], -0.82%; in assay [6] it was -5.05%. Moreover, the inhibition is 1.68% in assay [7]; -1.87% in assay [8]; 0.2% in assay [9]; 0.12% in assay [10]; -3.42% in assay [11]; 6.51% in [12]. In addition, the inhibition was 6.93% in [13]; 1.35% in [14]; 3.03% in assay [15]; 1.54% in [16]; 5.84% in [17]; -0.69% in assay [18]. Also, the inhibition was 0.06% in assay [19] and -4.3% in [20].

Turning to `COc1cc2ncnc(Nc3ccc(C)c(O)c3)c2cc1OC`, the inhibition in assay [1] came out at 3.03%; in [2] it was 2.84%; in assay [3], 5.46%; in [4], 3.56%; in [5] it was 2.34%; in assay [6] it was 2.82%. Also, the inhibition was found to be 4.55% in assay [7]; 4.38% in assay [8]; 5.7% in assay [9]; 3.32% in assay [10]; 5.2% in assay [11]; 7.16% in assay [12]. Moreover, the inhibition in [13] is 1.93%; in assay [14], 1.23%; in assay [15], 3.78%; in [16] it was 3.07%; in assay [17] it was 6.2%; in assay [18] it was -0.09%. The inhibition in assay [19] is 0.02%; in assay [20] it was 2.98%.

As for `O=C1Nc2ccccc2/C1=C/Nc1ccc2[nH]c(=O)[nH]c2c1`, the inhibition in [1] worked out at 16.3%; in [2] it was 5.08%; in assay [3] it was 22.7%; in assay [4], 1.44%; in [5], 13.4%; in assay [6] it was 3.83%. Moreover, the inhibition in assay [7] is 9.07%; in assay [8] it was 6.25%; in [9], 20%; in assay [10], 4.32%; in [11], 12.8%; in [12], 12.6%. In addition, the inhibition in assay [13] is 46%; in [14], 1.38%; in assay [15], 15.7%; in [16], 5.21%; in assay [17] it was 25.8%; in assay [18] it was -1.27%. The results for the inhibition in [19] and in assay [20] were 1.07% and 3.83%, respectively.

These data come from ChEMBL document CHEMBL1961873, “Compounds: GSK PKIS; Assays: Nanosyn kinase panel” (2012).
